In the library only some 3.8% were active in any assay of this set; here they are far more common.
PrP UTR inh: inhibition of PrP 5' UTR reporter expression | cell-based PrP 5' UTR mRNA reporter, plate reader | inhibition, % (test concentration not listed) | actives 0.35% (n = 340,000) | AID 488862; in the data active means inhibition above about 52%; further: 0 = median of the neutral control wells
Mtb hypoxia rep: inhibitors of hypoxia-regulated fluorescent reporter in Mycobacterium tuberculosis. M. tuberculosis hypoxia-regulated fluorescent reporter, fluorescence. fluorescence inhibition, % (no concentration beside the values). actives 0.1% (n = 300,000); in the data active means fluorescence inhibition mostly above about 23%, no sharp cut-off; inactive means mostly below about 17%
Yp Topo-I inh: blocks Yersinia pestis topoisomerase I activity; actives 0.064% (n = 360,000); AID 504884; Y. pestis Topo-I cleavage product accumulation, plate reader; activity, % at 10 µM; in the data active means activity above about 50%, passing the limit was not always enough
GDH-TPI counter-1: GDH-TPI coupled enzyme inhibition counter-screen | GDH-TPI coupled enzyme counterscreen, NADH absorbance | inhibition, % at 4.8 µM | actives 1.2% (n = 360,000) | AID 588335; in the data active means inhibition above about 30%;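 further: 0% = DMSO wells and 100% = wells lacking the enzyme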
PrPC surface inh: cell surface PrPC inhibition, primary TR-FRET screen | inhibition, % at 13.8 µM | AID 720596 | actives 0.43% (n = 370,000) | P04156 | TR-FRET read-out; in the data active means inhibition above about 24%; further: 0% = median of the test wells and 100% = reference compound wells
Mtb FBA inh: Mtb fructose-bisphosphate aldolase inhibition | P9WQA3 | purified M. tuberculosis FBA, fluorescence read-out | inhibition, % at 1 µM | actives 2.3% (n = 360,000) | AID 588726;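 further: 0% = vehicle and 100% = reference inhibitor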
Target sequence (P9WQA3 whole entry, looked up): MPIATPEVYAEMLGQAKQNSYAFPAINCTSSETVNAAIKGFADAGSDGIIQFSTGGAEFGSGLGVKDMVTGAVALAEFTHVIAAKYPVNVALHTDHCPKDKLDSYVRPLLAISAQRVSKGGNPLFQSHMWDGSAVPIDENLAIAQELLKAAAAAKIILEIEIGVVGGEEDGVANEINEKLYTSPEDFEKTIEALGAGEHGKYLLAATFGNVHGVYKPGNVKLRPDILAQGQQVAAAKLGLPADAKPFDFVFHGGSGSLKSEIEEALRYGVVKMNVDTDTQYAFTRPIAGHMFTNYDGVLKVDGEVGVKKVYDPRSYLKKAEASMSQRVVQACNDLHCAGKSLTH
Mtb FBA inh conf: Mtb FBA inhibition, confirmed; purified M. tuberculosis FBA, fluorescence read-out; actives 78% (n = 5,600); inhibition, % at 1 µM; shares compounds with Mtb FBA inh;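 further: 0% = vehicle wells and 100% = reference inhibitor wells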
GDH-TPI counter-2: GDH-TPI inhibition counter-screen for FBA inhibitors; inhibition, % at 1 µM; actives 81% (n = 5,600); shares compounds with Mtb FBA inh; GDH-TPI coupled enzyme counterscreen, fluorescence; in the data active means inhibition above about 10%
The depositor's hits bear a star. Unless noted, no stated cut-off is given here; in the data, active means inhibition above about 27%; inactive means the rest.

For O=[N+]([O-])c1cccc(C2CC(c3ccccc3)=NN2c2ccccc2)c1 (stereo unspecified) the results were PrP UTR inh -11.5, Mtb hypoxia rep 15.6, Yp Topo-I inh 3.8, GDH-TPI counter-1 19.4, PrPC surface inh 2.2 and Mtb FBA inh -0.2.
For CCOC(=O)C1=CCC(c2ccccc2Cl)N(S(=O)(=O)c2ccc(C)cc2)C1C(=O)OCC (stereo unspecified) the results were Mtb hypoxia rep 8.4.
Screening CCN(CC)c1ccc(C=NNc2nc(C)cc(=O)[nH]2)c(O)c1 returned Mtb hypoxia rep 2.2.
NC(=O)c1ccsc1NC(=O)COC(=O)c1ccccc1NCc1ccco1 was read as PrP UTR inh -30.9, Yp Topo-I inh -6.7, GDH-TPI counter-1 -1.9, PrPC surface inh -1.6, Mtb FBA inh 59.0*, Mtb FBA inh conf 50.2* and GDH-TPI counter-2 32.1*.
`COc1cccc(/C=N/n2c(-c3n[nH]c4c3CCC4)n[nH]c2=S)c1O` gave PrP UTR inh -7.8, Yp Topo-I inh -0.6, GDH-TPI counter-1 5.2, PrPC surface inh -1.9 and Mtb FBA inh 3.5.
Screening CCOc1ccc(NC(=O)CC(C)=NNC(=O)COc2ccc(Br)cc2C)cc1 returned Mtb hypoxia rep 12.4.
For O=C(CC1C(=O)N(Cc2ccccc2)CC1Cc1ccccc1)Nc1ccccc1 (stereo unspecified) the results were Mtb hypoxia rep 7.5.
For Cc1cc(N2CCN(C)CC2)n2cc(-c3ccc(F)cc3)nc2n1 the results were PrP UTR inh -20.3, Mtb hypoxia rep 3.5, Yp Topo-I inh 5.8, GDH-TPI counter-1 17.1, PrPC surface inh -4.5, Mtb FBA inh 68.6*, Mtb FBA inh conf 40.8* and GDH-TPI counter-2 36.9*.
Screening Cc1cc(C(=O)CSc2nnc(-c3ccccc3)n2C)c(C)n1C returned PrP UTR inh -12.5, Mtb hypoxia rep 4.1, Yp Topo-I inh -0.3, GDH-TPI counter-1 -7.7, PrPC surface inh -2.0 and Mtb FBA inh -0.1.
Cc1ccc(-c2c(C#N)c(N)nc3c2CCCCC3)cc1 was read as PrP UTR inh 16.8, Mtb hypoxia rep -4.4, Yp Topo-I inh 9.9, GDH-TPI counter-1 8.2, PrPC surface inh 13.2 and Mtb FBA inh -1.1.
Screening CCCCC1CNCCN1CCCc1cc(OC)c(OC)c(OC)c1 (stereo unspecified) returned Mtb hypoxia rep 3.2.
`Cn1c(=O)c2c(nc(SCCN3CCCCC3)n2Cc2ccc(Cl)cc2)n(C)c1=O` gave PrP UTR inh -8.0, Yp Topo-I inh 19.0, GDH-TPI counter-1 -3.0, PrPC surface inh -4.2, Mtb FBA inh 43.8*, Mtb FBA inh conf 79.7* and GDH-TPI counter-2 68.1*.
For CC(=O)C12CCCCC1CC1[C@@H]3CC(C)C4=CC(=O)CC[C@]4(C)C3CC[C@@]12C (stereo partly specified) the results were PrP UTR inh -13.1, Mtb hypoxia rep -8.6, Yp Topo-I inh -1.6, GDH-TPI counter-1 2.1, PrPC surface inh 0.1, Mtb FBA inh 34.3*, Mtb FBA inh conf 187.2* and GDH-TPI counter-2 175.4*.
Screening O=C1c2cnc3ncnn3c2CC2c3ccccc3CCN12 (stereo unspecified) returned PrP UTR inh -35.6, Mtb hypoxia rep 9.5, Yp Topo-I inh -8.6, GDH-TPI counter-1 -2.9, PrPC surface inh -3.7, Mtb FBA inh 58.5*, Mtb FBA inh conf 22.9 and GDH-TPI counter-2 17.8*.
For COc1ccc(-c2nc(C#N)c(NCCc3ccccc3)o2)cc1 the results were PrP UTR inh -59.1, Mtb hypoxia rep 5.2, Yp Topo-I inh 4.5, GDH-TPI counter-1 12.7, PrPC surface inh 2.1, Mtb FBA inh 79.8*, Mtb FBA inh conf 36.6* and GDH-TPI counter-2 26.3*.
Screening Cc1ccc(-c2cc(C)nc3nc(N)nn23)cc1 returned PrP UTR inh -0.4, Mtb hypoxia rep 2.6, Yp Topo-I inh 11.5, GDH-TPI counter-1 16.8, PrPC surface inh 6.3, Mtb FBA inh 82.9*, Mtb FBA inh conf 60.7* and GDH-TPI counter-2 50.6*.
`N#CC(=NNc1ccccc1[N+](=O)[O-])C(N)=S` gave Mtb hypoxia rep 6.0.
Nc1nnnn1N=Cc1ccc(Br)cc1 was read as Mtb hypoxia rep 8.8.
For Cc1cc(C)n2nc(NCc3cccc(Br)c3)nc2n1 the results were PrP UTR inh 4.9, Mtb hypoxia rep -13.9, Yp Topo-I inh -7.4, GDH-TPI counter-1 0.9, PrPC surface inh 8.9, Mtb FBA inh 57.5*, Mtb FBA inh conf 70.0* and GDH-TPI counter-2 52.3*.
Screening CC(C)OC(=O)C(=Cc1ccc2c(c1)c1ccccc1n2C)NC(=O)c1ccccc1 returned Mtb hypoxia rep -29.1.
`COC(=O)c1sc2nc(C)cc(C)c2c1N` gave PrP UTR inh -1.3, Mtb hypoxia rep 3.5, Yp Topo-I inh -10.6, GDH-TPI counter-1 1.0, PrPC surface inh -11.1, Mtb FBA inh 37.5*, Mtb FBA inh conf 2.7 and GDH-TPI counter-2 0.8.
For O=C(O)C1Cn2c(nc3c(c2=O)C2(CCCC2)Cc2ccccc2-3)S1 (stereo unspecified) the results were PrP UTR inh -37.4, Mtb hypoxia rep 7.5, Yp Topo-I inh -3.3, GDH-TPI counter-1 8.2, PrPC surface inh 9.2, Mtb FBA inh 35.0*, Mtb FBA inh conf -8.7 and GDH-TPI counter-2 -4.9.
For C/C(=C\CNc1ncnc2nc[nH]c12)CO the results were PrP UTR inh -10.4, Yp Topo-I inh 7.7, GDH-TPI counter-1 -2.0, PrPC surface inh 3.6 and Mtb FBA inh 0.0.
Cc1ccc2c(CN3C(=O)NC(C)(c4ccc5c(c4)OCO5)C3=O)cc(=O)oc2c1 (stereo unspecified) was read as PrP UTR inh -10.8, Mtb hypoxia rep 2.5, Yp Topo-I inh 1.4, GDH-TPI counter-1 17.8, PrPC surface inh -4.4 and Mtb FBA inh 3.4.
Screening COc1ccc(-c2cc(C(=O)NCCN3CCOCC3)c3ccccc3n2)cc1 returned PrP UTR inh -11.8, Yp Topo-I inh 2.7, GDH-TPI counter-1 17.7, PrPC surface inh -15.6, Mtb FBA inh 47.0*, Mtb FBA inh conf 81.1* and GDH-TPI counter-2 93.1*.
Screening Cc1c(C(=O)Nc2nccs2)sc2nc(-c3cccs3)cc(C(F)(F)F)c12 returned PrP UTR inh -7.2, Mtb hypoxia rep -5.2, Yp Topo-I inh 0.8, GDH-TPI counter-1 14.1, PrPC surface inh 4.3 and Mtb FBA inh 9.9.
Screening Cc1ccc(-n2c(O)c(C=Nc3cc(C)on3)c3ccccc3c2=O)c(C)c1 returned PrP UTR inh -10.0, Mtb hypoxia rep -6.0, Yp Topo-I inh 3.8, GDH-TPI counter-1 6.9, PrPC surface inh -14.0, Mtb FBA inh 46.6*, Mtb FBA inh conf active and GDH-TPI counter-2 active.
For Cc1nn(CCc2nn[nH]n2)c2nc(-c3ccccc3)cc(C(F)(F)F)c12 the results were PrP UTR inh -5.2, Mtb hypoxia rep 13.9, Yp Topo-I inh -6.6, GDH-TPI counter-1 5.5, PrPC surface inh 13.5, Mtb FBA inh 39.8*, Mtb FBA inh conf active and GDH-TPI counter-2 163.9*.
For O=C(NN=Cc1ccccc1C(=O)O)c1ccc(COc2cccc3cccnc23)cc1 the results were Mtb hypoxia rep 2.9.

Screens from PubChem.
